From PubChem BioAssay (NCI)
The panel holds about 83,000 compounds, 20% with a hit somewhere; the sample as a whole holds those more often.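 Method: cells in 96-well plates; compound added at one concentration; 48 h incubation; percent growth measured; values under 10 scored active.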 Unmarked numbers belong to inactive results. Activity calls are given as the source filed them.

Columns and labels:
Test in all cases: NCI-60 one-dose screen, 48 h (100 = growth as untreated, 0 = no growth, -100 = all killed)
Conditions in all cases: 10 µM
SR leukemia = tested on: SR leukemia
RPMI-8226 leukemia = tested on: RPMI-8226 leukemia
OVCAR-8 ovarian = tested on: OVCAR-8 ovarian
OVCAR-5 ovarian = tested on: OVCAR-5 ovarian
OVCAR-4 ovarian = tested on: OVCAR-4 ovarian
SK-OV-3 ovarian = tested on: SK-OV-3 ovarian
IGROV1 ovarian = tested on: IGROV1 ovarian
OVCAR-3 ovarian = tested on: OVCAR-3 ovarian
HS 578T breast = tested on: HS 578T breast
T-47D breast = tested on: T-47D breast
BT-549 breast = tested on: BT-549 breast
MDA-MB-435 melanoma = tested on: MDA-MB-435 melanoma
SW-620 colon = tested on: SW-620 colon
MCF7 breast = tested on: MCF7 breast
HCT-116 colon = tested on: HCT-116 colon
HCC-2998 colon = tested on: HCC-2998 colon
KM12 colon = tested on: KM12 colon
NCI/ADR-RES ovarian = tested on: NCI/ADR-RES ovarian

Structure (SMILES)	growth (SR leukemia)	growth (RPMI-8226 leukemia)	growth (OVCAR-8 ovarian)	growth (OVCAR-5 ovarian) [%]	growth (OVCAR-4 ovarian)	growth (SK-OV-3 ovarian)	growth (IGROV1 ovarian)	growth (OVCAR-3 ovarian)	growth (HS 578T breast)	growth (T-47D breast)	growth (BT-549 breast)	growth (MDA-MB-435 melanoma)	growth (SW-620 colon)	growth (MCF7 breast)	growth (HCT-116 colon)	growth (HCC-2998 colon)	growth (KM12 colon)	growth (NCI/ADR-RES ovarian)
O=C(CI)OCC(COC(=O)CI)OC(=O)CI	-12.9% (active)	50.9%	97.9%	104	64%	119%	-57.1% (active)	72.2%	97.4%	35.4%	74.6%	91.5%	27.5%	56.1%	56.3%	102%	102%	–
COc1cc(/C=C/c2cc(/C=C/c3ccc(O)c(OC)c3)[nH]c(=O)n2)ccc1O	27.2%	62.5%	58.7%	102	54%	71.6%	93.1%	59.3%	53.9%	59.1%	55%	56.9%	43.6%	52.1%	34.7%	71%	29.3%	–
CN1CCN(CC(=O)Nc2cccc(-n3cc(-c4ccncc4)c(-c4ccc(Cl)c(O)c4)n3)c2)CC1	5.84% (active)	15.9%	57.2%	68.2	59.8%	55.9%	57.5%	12.8%	38.2%	61.3%	36.6%	-47.5% (active)	20.8%	15.2%	17.3%	85.6%	26.1%	–
Nc1ncc(-c2cnn(C3CCNCC3)c2)cc1-c1nc2ccccc2o1	-74.7% (active)	-56% (active)	9.55% (active)	34.6	35.8%	3.49% (active)	-14.5% (active)	-62.4% (active)	-14.7% (active)	-4.42% (active)	–	-55.5% (active)	-60.4% (active)	11.6%	-2.99% (active)	14.2%	-81.3% (active)	42.8%
COc1ccc(-c2cc(-c3ccc(Cl)cc3)nc(SCCCCCCC(=O)NO)n2)cc1OC	21.3%	-9.15% (active)	51.5%	56.2	70.5%	58.2%	35.9%	75.5%	63.7%	36.1%	79.6%	69.1%	46.3%	24.6%	41.8%	80.3%	69.4%	–
Cc1c2c(nn1C(=O)c1nn(-c3ccc(Cl)cc3)cc1O)-c1ccccc1CC2	-39.9% (active)	-35.3% (active)	6.41% (active)	40.8	15.6%	13%	17.8%	-3.9% (active)	71.5%	1.65% (active)	–	34.3%	32.4%	12.4%	7.08% (active)	9.3% (active)	29.5%	6% (active)
CC(=O)N[C@H](C(=O)N[C@@H](CCCNC(=N)N)C(=O)N[C@@H](CCCCN)C(=O)N[C@@H](CCCNC(=N)N)C(=O)N[C@]1(C)CCC/C=C\CCC[C@@](C)(C(=O)N[C@@H](CC(C)C)C(=O)N[C@@H](CC(C)C)C(=O)N[C@@H](CCC(N)=O)C(=O)N[C@@H](CCC(=O)O)C(=O)N[C@@H](CCCNC(=N)N)C(=O)N[C@@H](CCC(=O)O)C(=O)N[C@@H](CC(C)C)C(=O)N[C@H](C(=O)N[C@@H](CCC(=O)O)C(N)=O)C(C)C)NC(=O)[C@H](CCCNC(=N)N)NC(=O)[C@H](CC(C)C)NC1=O)C(C)C	104%	104%	104%	111	107%	108%	110%	109%	119%	92.4%	102%	110%	113%	102%	105%	109%	105%	–
COc1cc(C2CC(c3ccccc3)=NN2C(C)=O)cc(OC)c1OC (stereo not drawn)	28.1%	81.7%	51.2%	92.3	78.5%	47.5%	24.6%	-10.7% (active)	48.4%	34.1%	–	-29.4% (active)	19.1%	14.6%	19.3%	49.7%	18.4%	11.1%
COc1ccc(C2CC(c3cc(OC)c(OC)c(OC)c3)=NN2)cc1 (stereo not drawn)	-35.1% (active)	-8.7% (active)	100%	97.9	84.9%	81.5%	62.6%	35.1%	104%	51.7%	–	19.9%	48%	10.2%	53.3%	79.3%	15.1%	68.3%
CC(=O)N[C@H](C(=O)N[C@@H](CCCNC(=N)N)C(=O)N[C@@H](CCCCN)C(=O)N[C@@H](CCCNC(=N)N)C(=O)NC(C(=O)N[C@@H](CC(C)C)C(=O)N[C@@H](CCCNC(=N)N)C(=O)N[C@@]1(C)CCC/C=C\CCC[C@@](C)(C(=O)N[C@@H](CCCNC(=N)N)C(=O)N[C@@H](CCC(=O)O)C(=O)N[C@@H](CC(C)C)C(=O)N[C@H](C(=O)N[C@@H](CCC(=O)O)C(N)=O)C(C)C)NC(=O)[C@H](CCC(N)=O)NC(=O)[C@H](CC(C)C)NC(=O)[C@H](CC(C)C)NC1=O)[C@@H](C)O)C(C)C (stereo partly drawn)	14%	-11% (active)	9.08% (active)	25.5	75.9%	53.3%	60.3%	16.8%	-53.9% (active)	-53.4% (active)	-79.7% (active)	-12.1% (active)	22.4%	-79.8% (active)	18.9%	51.3%	-40.8% (active)	–
S=C1N(c2ccccc2)CN(C2CCCCC2)CN1c1ccccc1	102%	103%	75%	104	96.5%	117%	95.9%	106%	63.2%	94.3%	–	–	104%	88.7%	102%	102%	110%	103%
C/C=C/CSC(C)(C)C(=O)NC	109%	99.8%	98.4%	113	117%	95.6%	115%	108%	99.5%	100%	–	106%	104%	93.8%	91.2%	101%	102%	108%
O=S(=O)(Oc1ccc(-c2ccc3sccc3c2)cc1)c1ccccc1	105%	107%	106%	97.3	103%	107%	107%	110%	108%	102%	101%	97.5%	100%	77.5%	105%	93.4%	110%	–
COc1ccc(-c2n[nH]nc2-c2cc(OC)c(OC)c(OC)c2)cc1	7.33% (active)	4.71% (active)	21.8%	43.3	35.4%	48.6%	4.66% (active)	-33.3% (active)	12.2%	21.9%	13.6%	4.87% (active)	19.7%	19.7%	6.27% (active)	14.2%	0.0603% (active)	–
Cc1ccc(NCCN(C)CC(C)O)c2c(=O)c3ccc(Cl)cc3sc12 (stereo not drawn)	-28.9% (active)	-8.72% (active)	58.1%	77.9	67.9%	91.6%	39.8%	73.3%	58.6%	49.7%	–	-49% (active)	-46.4% (active)	17.4%	-48.8% (active)	18%	43.7%	57.8%
C[n+]1c2ccccc2nc2ccccc21	25.9%	-17.2% (active)	10.3%	42.1	21.9%	52%	11%	4.06% (active)	-12.1% (active)	1.26% (active)	–	-40.9% (active)	11.2%	-19.4% (active)	-15.5% (active)	50.6%	30.4%	8.6% (active)
CN(C)CCCSc1ccccc1NC1=C(Cl)C(=O)C(Nc2ccccc2SCCCN(C)C)=C(Cl)C1=O	2.97% (active)	45.8%	-26.5% (active)	33.4	-95.3% (active)	93.6%	-63.5% (active)	-93% (active)	87.1%	-42.8% (active)	–	92.1%	-34.3% (active)	-50% (active)	4.82% (active)	103%	80.2%	72.4%
